Data taken from PubChem BioAssay (Tox21).
Results filed as inconclusive are left out. Entries that show only a call come without a potency. Active and inactive are the calls of the source. Calls come from the whole dose curve.

Test: p53 small molecule agonists, cell-based qHTS assay: qHTS cell viability counter screen (AID 1963581); note: nearly all actives have a fitted effect of over 45% in size
Outline: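 Cytotoxicity read-out: ATP-based luminescence (CellTiter-Glo, 30 min RT) measured in the same wells as the p53 reporter assay, HCT-116 p53RE-bla cells, 16 h compound exposure at 37 C.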

Row | SMILES | Potency
1 | COc1ccc2c(c1)c(CC(=O)OCC(=O)O)c(C)n2C(=O)c1ccc(Cl)cc1 | inactive
2 | COc1c(C)c2c(c(O)c1C/C=C(\C)CCC(=O)OCCN1CCOCC1)C(=O)OC2 | inactive
3 | CN(C(=O)CCCOc1ccc2[nH]c(=O)ccc2c1)C1CCCCC1 | inactive
4 | O=C(O)c1cc(-c2ccc(F)cc2F)ccc1O | inactive
5 | CC(C)(C)N | inactive
6 | CC1=NN(c2ccc(C(=O)O)cc2)C(=O)C1 | inactive
7 | CC(=O)Oc1ccc(C(C)=O)cc1 | inactive
8 | C1=CCCC1 | inactive
9 | COCCC(=O)OC | inactive
10 | CC(=O)CC(=O)Nc1ccc(C)cc1C | inactive
11 | Cc1c(C(C)C)c(=O)n(-c2ccccc2)n1C | inactive
12 | CCOc1nc(F)cc2nc(S(=O)(=O)Nc3c(Cl)cccc3C(=O)OC)nn12 | inactive
13 | CCCCCCCC1CCCC1=O (stereo not drawn) | inactive
